Results on 59 compounds are retold here after PubChem BioAssay AID1851 (National Center for Advancing Translational Sciences (NCATS), 2009).

Several values for one entry are separate records, joined by “and”; a condition that tells them apart may be missing. Equal entries are not always repeated. The whole screen tested about 16,000 compounds, of which about 5,800 (36%) were called active. About 23% were inconclusive and are not listed. Some of the results follow. Unmarked numbers belong to inactive results. The call rests on the fitted dose curve; in most records, active means well fitted curve in the direction sought with a large enough effect; inconclusive means small, poorly fitted or top-dose-only effect, or effect the other way; inactive means no such curve, though single readings can be large or run the other way.

The AC50 is the concentration giving half of the maximal activity seen.
On the % scale 0 is the no-effect control and ±100 the full control effect.

Chain of Cytochrome P450 2C19 (Homo sapiens) (P33261 whole entry, looked up): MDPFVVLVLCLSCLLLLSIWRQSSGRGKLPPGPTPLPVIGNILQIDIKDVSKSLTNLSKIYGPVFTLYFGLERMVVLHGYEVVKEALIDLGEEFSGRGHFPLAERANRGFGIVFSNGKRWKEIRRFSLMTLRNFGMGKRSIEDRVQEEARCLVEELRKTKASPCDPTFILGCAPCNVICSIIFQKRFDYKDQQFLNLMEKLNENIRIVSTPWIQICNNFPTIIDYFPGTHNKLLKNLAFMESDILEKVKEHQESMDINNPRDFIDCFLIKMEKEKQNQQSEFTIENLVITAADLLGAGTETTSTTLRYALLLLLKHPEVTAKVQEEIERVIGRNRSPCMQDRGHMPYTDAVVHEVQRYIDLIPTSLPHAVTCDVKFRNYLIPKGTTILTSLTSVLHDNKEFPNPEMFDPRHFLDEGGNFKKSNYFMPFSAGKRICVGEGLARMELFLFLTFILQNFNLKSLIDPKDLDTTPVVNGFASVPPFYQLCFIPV

The assay concerns the target Cytochrome P450 2C19 (Homo sapiens) (UniProt P33261). Description: Cytochrome panel assay with activity outcomes. The conditions noted are these: recombinant CYP, pro-luciferin dealkylation, luminescence, p450-cyp2c19; series mostly up to 57.1 µM; activity, negative = inhibition: at the top concentration.
Take `Cc1nc(SCC(=O)Nc2ccc3c(c2)OCCO3)c2oc3ccccc3c2n1`: the AC50 is 0.562 µM (active). Consider `COCCNc1nc(-c2ccccc2OC)nc2ccccc12`, for which the “activity, negative = inhibition” value is -35%. `Cc1ccc(S(=O)(=O)N[C@H]2COC(=O)C/C=C\[C@@H](C)[C@H](NS(=O)(=O)c3ccc(C)cc3)COC(=O)C/C=C\[C@H]2C)cc1`: the activity, negative = inhibition is 30.4% [at 11.4 µM]. As for `Cc1cc(/C=N\NC(=O)c2cccs2)c(C)n1-c1ccc2ncccc2c1`, the “activity, negative = inhibition” value was -70.7%. With `CN1C(C(=O)Nc2ccccn2)=C(O)c2sccc2S1(=O)=O`, the “activity, negative = inhibition” value was -5.67% [at 25.6 µM].

Turning to `CO[C@@H]1COC(=O)CCC[C@@H](C)[C@H](OC)COC(=O)CCC[C@H]1C`, the activity, negative = inhibition is 5.51% [at 11.4 µM]. Same read-out and setting: with `Cn1cccc1C(=O)N1CCC2(CC1)CN(c1ccccn1)C2` the figure was -9.16%. On to `Cc1ccc(NC(=S)NC(=O)c2c(-c3ccccc3Cl)noc2C)cc1`, for which the concentration at half-maximal activity (AC50) was 2 µM (active). Still for that read-out and setting: next, `COC(=O)C1CSC(C(=O)OC)N1C(=O)Nc1c(C)cccc1C` (centres undefined): 7.94 µM (active).

On to `COc1ccc(Cc2nnc(NC(=O)c3cccc([N+](=O)[O-])c3C)s2)cc1`, for which the “activity, negative = inhibition” value was 10.2%. On to `CCCCCCCCC(=O)N/N=C/c1ccccn1`, for which the AC50 is 5.01 µM (active). Take `CN(C)Cc1ccccc1-c1nc(NCc2cccs2)c2ccccc2n1`: the “activity, negative = inhibition” value is 21.4%. In the case of `O=C(Nc1ccc(N2CCCCC2)cc1)c1cncc(Br)c1`, the AC50 is 17.8 µM (active).

Regarding `Nc1nc2c(c(=O)[nH]1)CN(CCCN1CCOCC1)CN2`, the activity, negative = inhibition was 24.4% [at 11.4 µM].

Regarding `O=C1OC(OC2CCCCC2)(c2ccccc2)c2ccccc21` (centres undefined), the AC50 was 7.94 µM (active). In the case of `CNc1ncncc1-c1ccccc1C`, the “activity, negative = inhibition” value was -36.9%.

Regarding `O=C1C[C@@H](O)[C@@H](O)[C@H]2[C@@H]3C(=O)N(Cc4ccc5c(c4)OCO5)C(=O)[C@@H]3CC[C@H]12`, the activity, negative = inhibition was 37.1% [at 11.4 µM] and -14% [at 11.4 µM]. On to `Clc1ccc(N2CCCCCC2)nn1`, for which the “activity, negative = inhibition” value is -6.14%. The same measure, in the same setting: with `COc1ncc2nc(-c3cccs3)c(=O)n(Cc3ccc(F)cc3)c2n1` the figure was -15.9%. In the case of `CCN1/C(=C/c2ccc3cccc(C)c3[n+]2CC)Sc2ccccc21`, the “activity, negative = inhibition” value was -0.21%. For `O=C(N/N=C/c1ccc(Cl)cc1Cl)Nc1ccccc1`, the AC50 was 2.82 µM (active).

For the compound `COC(=O)[C@@]1(Cc2ccc(OC)cc2)[C@H]2c3cc(C(=O)N4CCCC4)n(CCc4c[nH]c5cc(F)ccc45)c3C[C@H]2CN1C(=O)c1ccccc1`, the AC50 was 3.98 µM (active). Regarding `COc1ccc(C2=C(C#N)C(=O)OC2)cc1`, the “activity, negative = inhibition” value is -21.4%. Same read-out and setting: with `COc1ccc(C(=O)OC(C)CN2CCN(C)CC2)cc1OC` (centres undefined) the figure was -16.7%; with `Nc1nc(Cl)cc(N2CCOCC2)n1`, -18.1%; with `Cc1cccc(C(=O)c2ccccc2C(=O)O)c1O`, 6.75%. On the same count and under the same terms, with `Cc1ccc(C(=O)NC2CCCCCC2)cc1N1CCCC1=O` the figure was -13.7%. On the same count and under the same terms, with `COCCCNCCCCOc1c(Cl)cc(C)cc1Br` the figure was -17.9%. `NCC(=O)Nc1ccc(Cl)cc1C(=O)c1ccc[nH]1`: the activity, negative = inhibition is -10.9% [at 11.4 µM]. As to `N#CCCn1c(=O)c(-c2cccc(C#N)c2)nc2cnc(Oc3ccccc3)nc21`, the “activity, negative = inhibition” value is -18.6%. As for `O=C(Cc1ccccc1)NCCSCc1ccc(Cl)cc1`, the concentration at half-maximal activity (AC50) is 2.24 µM (active). Regarding `Cc1oc(-c2cccs2)[n+]([O-])c1C`, the AC50 entry was “inactive”. On the same count and under the same terms, with `CCOC(=O)C1=C(O)C(=O)N(Cc2ccccc2)C1` the figure was 15.8 µM (active). Take `O=C1CN(c2nc(-c3ccccc3)c3cc(Br)ccc3n2)c2ccccc2N1`: the “activity, negative = inhibition” value is -16.6%. The same measure, in the same setting: with `O=C(c1csnn1)N1CCC2(CC1)CN(Cc1cc(C(F)(F)F)cc(C(F)(F)F)c1)C2` the figure was 17.8%. For the compound `Cn1c(=O)c2c(ncn2CC(COCc2ccccc2Cl)OCc2ccccc2Cl)n(C)c1=O` (centres undefined), the AC50 is 8.91 µM (active). For `C/C(=C(/CCO)SSC[C@@H]1CCCO1)N(C=O)Cc1cnc(C)nc1N`, the AC50 entry was “inactive”. On the same count and under the same terms, next, `Cc1cc(Br)ccc1NC(=O)CCSc1ccccc1`: 1.26 µM (active).

As to `CCC(=O)NNc1cc(=O)c2c(=O)n(C)c(=O)n(C)c2[nH]1`, the “activity, negative = inhibition” value was 9.13%. The same measure, in the same setting: next, `C=C(C)[C@@H]1CC=C(C(=O)O)CC1`: -12.9%. Consider `COC(=O)C/C=C\[C@@H](C)[C@@H]1C=C[C@H](OC(C)=O)[C@H](COC(C)=O)O1`, for which the “activity, negative = inhibition” value is 16.3% [at 11.4 µM]. As for `CCC(C#CCN1CCCCC1)(CC)OCCC#N`, the AC50 is 14.1 µM (active). For the compound `CN(C)c1ncc2nc(CCc3ccccc3)c(=O)n(Cc3cccs3)c2n1`, the AC50 was 6.31 µM (active). Same read-out and setting: next, `CCCCCOc1ccc(OC(=O)c2ccncc2)cc1`: 3.16 µM (active).

For `C=CC[n+]1c(-c2ccc(C)cc2)csc1NNC(=O)Nc1ccccc1`, the AC50 was 5.01 µM (active). As for `COc1ccc(-n2c(=O)c(-c3ccc(F)cc3)nc3cnc(N4CCOCC4)nc32)cc1`, the “activity, negative = inhibition” value is -8.57%. Consider `COCCn1c(=O)c(-c2ccc(F)c(F)c2)nc2cncnc21`, for which the “activity, negative = inhibition” value was -37%. For the compound `Clc1ccc(Cl)c(Nc2ccnc(SCc3ccccc3)n2)c1`, the AC50 is 5.01 µM (active). Turning to `O=c1c2c(-c3cccs3)csc2[nH]c(=S)n1-c1ccccc1`, the AC50 was 10 µM (active). As for `Cc1ccc(COc2ccc(Br)cc2/C=N/O)cc1`, the AC50 was 1 µM (active). As for `Cn1c(SCC(=O)NC2CC2)nnc1-c1cccc(NC(=O)c2ccccc2F)c1`, the “activity, negative = inhibition” value is 5.1%. Regarding `COc1ccc(CN[C@H](C)C(=O)O)cc1`, the activity, negative = inhibition is 24.9% [at 11.4 µM]. Take `N#CC1=C(SCC(N)=O)NC2=C(C(=O)c3ccccc32)C1c1ccc(Cl)cc1` (centres undefined): the AC50 was 3.98 µM (active).

Turning to `O=C1CC(NCCC2=CCCCC2)C(=O)N1c1cccc(Cl)c1Cl` (centres undefined), the AC50 is 4.47 µM (active). For the compound `O=C(NC1CCCC1)C1CC(c2ccc(F)cc2)=NO1` (centres undefined), the AC50 was 10 µM (active). On to `Cc1cc(C)c2c(-n3cccc3)nn(CC#N)c2n1`, for which the AC50 is 11.2 µM (active).

For `Cc1cc(Cc2cc(C)cc(C(C)(C)C)c2O)c(O)c(Cc2cc(C)cc(C(C)(C)C)c2O)c1`, the AC50 was 3.16 µM (active). As to `O=C(Nc1cccn(Cc2ccc(F)cc2)c1=O)NC1CCCCC1`, the AC50 is 10 µM (active).

Regarding `Cn1c(=O)c(-c2ccc(Cl)cc2)nc2cnc(Oc3ccccc3)nc21`, the “activity, negative = inhibition” value is 5.73%.
